Inconclusive results are not listed. Calls of active or inactive are those of the source. The calls were made as follows: active = hit-call score of the fitted dose curve at least 0.9, where 1 is the maximum; inconclusive = response in the unintended direction; inactive = score below 0.9.
How the values were obtained:
[1] = system: NCBI gene 100848466; experiment: NVS_NR_bPR: NovaScreen (NVS) Nuclear Receptor Binding Assay for bovine Progextron Receptor (PR) (AID 2283343);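 as to AC50: actives lower bound radioligand signal below DMSO meaning displacement of the label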
How it was run: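 Competitive radioligand binding with membranes from bovine uterus, scintillation read-out at 18 h post-dose. Compounds first tested in duplicate at 25 uM, then actives in concentration series; loss-of-signal relative to DMSO.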

[2] = molecular target: human Constitutive Androstane Receptor (CAR), NR1I3 (gene 9970) (UniProt Q14994); experiment: NVS_NR_hCAR_Antagonist: NovaScreen (NVS) Nuclear Receptor Binding Assay for human Constitutive Androstane Receptor Antagonism (CAR) (AID 2283344)
human Constitutive Androstane Receptor (CAR), NR1I3 (gene 9970), sequence (Q14994 whole entry, looked up): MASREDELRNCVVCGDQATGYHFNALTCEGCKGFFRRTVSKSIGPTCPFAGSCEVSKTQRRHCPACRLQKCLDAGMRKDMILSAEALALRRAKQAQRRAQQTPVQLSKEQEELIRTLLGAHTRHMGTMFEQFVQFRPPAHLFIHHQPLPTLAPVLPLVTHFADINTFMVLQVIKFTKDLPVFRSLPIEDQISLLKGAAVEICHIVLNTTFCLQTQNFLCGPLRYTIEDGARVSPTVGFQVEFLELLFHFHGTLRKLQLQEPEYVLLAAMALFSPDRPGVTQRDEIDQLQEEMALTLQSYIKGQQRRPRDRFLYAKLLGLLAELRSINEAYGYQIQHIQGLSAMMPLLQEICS
How it was run: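 Single 25 uM duplicate primary screen, with concentration-series follow-up on actives. Cell-free binding format run in antagonist mode, TR-FRET signal taken 1 h post-dose; activity is signal loss relative to DMSO.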

[3] = molecular target: chimpanzee Androgen Receptor (AR), AR (gene 747460) (UniProt O97775); experiment: NVS_NR_cAR: NovaScreen (NVS) Nuclear Receptor Binding Assay for chimpanzee Androgen Receptor (AR) (AID 2283346);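 also: radioligand displacement from AR measured by scintillation counting in a cell-free assay; a loss of bound radioligand signal versus DMSO counts as binding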
chimpanzee Androgen Receptor (AR), AR (gene 747460), sequence (O97775 whole entry, looked up): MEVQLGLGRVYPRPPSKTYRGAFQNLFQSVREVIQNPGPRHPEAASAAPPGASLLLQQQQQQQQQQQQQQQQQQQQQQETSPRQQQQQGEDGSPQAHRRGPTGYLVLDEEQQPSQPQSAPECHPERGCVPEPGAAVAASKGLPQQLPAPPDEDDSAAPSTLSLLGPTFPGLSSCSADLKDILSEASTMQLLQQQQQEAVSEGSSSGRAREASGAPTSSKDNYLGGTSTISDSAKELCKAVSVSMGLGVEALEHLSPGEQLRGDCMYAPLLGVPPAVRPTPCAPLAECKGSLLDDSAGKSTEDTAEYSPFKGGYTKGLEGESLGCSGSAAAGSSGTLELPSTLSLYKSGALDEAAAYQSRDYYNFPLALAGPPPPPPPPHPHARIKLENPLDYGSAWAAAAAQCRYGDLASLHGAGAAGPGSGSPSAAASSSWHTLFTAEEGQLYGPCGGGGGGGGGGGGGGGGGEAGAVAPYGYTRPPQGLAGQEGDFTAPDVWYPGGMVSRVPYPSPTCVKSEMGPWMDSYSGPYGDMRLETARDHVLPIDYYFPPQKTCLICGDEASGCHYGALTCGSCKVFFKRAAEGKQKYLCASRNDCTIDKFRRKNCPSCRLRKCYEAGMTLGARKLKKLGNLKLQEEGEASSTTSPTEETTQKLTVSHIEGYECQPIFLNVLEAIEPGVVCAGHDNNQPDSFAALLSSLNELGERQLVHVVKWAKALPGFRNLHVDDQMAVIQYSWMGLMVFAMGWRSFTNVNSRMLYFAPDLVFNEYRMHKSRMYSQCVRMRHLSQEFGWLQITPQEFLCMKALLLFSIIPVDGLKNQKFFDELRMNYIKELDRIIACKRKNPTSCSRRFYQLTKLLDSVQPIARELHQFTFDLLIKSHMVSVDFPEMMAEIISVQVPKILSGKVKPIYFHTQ
How it was run: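 Cell-free competition binding with insect-cell (Sf9/Sf21) extracted chimpanzee AR; scintillation signal from lysate at 72 h. Screened in duplicate at 25 uM, then concentration-response for actives; fitting relative to DMSO.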

[4] = system: guinea pig Histamine Receptor (H2), gene 100729734; experiment: NVS_GPCR_gH2: NovaScreen (NVS) G Protein-Coupled Receptor Assay for guinea pig Histamine Receptor (H2) (AID 2283342)
How it was run: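 Guinea pig striatal membrane preparation with specific radioligand; bound counts measured by filtration and scintillation 1 h post-dosing, DMSO as baseline. Chemicals passing a 25 uM duplicate screen were titrated to a 50 uM maximum.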

[5] = molecular target: Bile acid receptor (Homo sapiens) (UniProt Q96RI1); experiment: NVS_NR_hFXR_Antagonist: NovaScreen (NVS) Nuclear Receptor Binding Assay for human Farnesoid X Receptor Antagonism (FXR) (AID 2283350)
Bile acid receptor (Homo sapiens), sequence (Q96RI1 whole entry, looked up): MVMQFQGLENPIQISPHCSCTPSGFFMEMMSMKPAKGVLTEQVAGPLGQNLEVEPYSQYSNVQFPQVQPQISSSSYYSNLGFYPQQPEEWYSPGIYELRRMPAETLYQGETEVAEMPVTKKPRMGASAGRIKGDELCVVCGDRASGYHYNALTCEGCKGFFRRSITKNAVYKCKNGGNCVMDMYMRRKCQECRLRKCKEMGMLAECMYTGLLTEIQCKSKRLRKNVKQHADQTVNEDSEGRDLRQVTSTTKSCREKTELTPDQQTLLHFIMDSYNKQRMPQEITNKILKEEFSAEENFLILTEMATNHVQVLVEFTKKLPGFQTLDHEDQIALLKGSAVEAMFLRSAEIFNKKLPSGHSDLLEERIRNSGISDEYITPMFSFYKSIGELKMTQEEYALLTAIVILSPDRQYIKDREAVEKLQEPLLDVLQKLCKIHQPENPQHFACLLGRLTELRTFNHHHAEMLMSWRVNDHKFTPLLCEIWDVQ
How it was run: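 Antagonist-format time-resolved FRET binding assay with extracted human receptor protein, read 1 hour after compound addition. Compounds first screened at 25 uM in duplicate, then actives tested in concentration series, with loss of signal relative to DMSO.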

[6] = molecular target: bovine Estrogen Receptor (ER), ESR1 (gene 407238) (UniProt P49884); experiment: NVS_NR_bER: NovaScreen (NVS) Nuclear Receptor Binding Assay for bovine Estrogen Receptor (ER) (AID 2283345);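 also: actives lower the bound radioligand count which means they displace the ER ligand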
bovine Estrogen Receptor (ER), ESR1 (gene 407238), sequence (P49884 whole entry, looked up): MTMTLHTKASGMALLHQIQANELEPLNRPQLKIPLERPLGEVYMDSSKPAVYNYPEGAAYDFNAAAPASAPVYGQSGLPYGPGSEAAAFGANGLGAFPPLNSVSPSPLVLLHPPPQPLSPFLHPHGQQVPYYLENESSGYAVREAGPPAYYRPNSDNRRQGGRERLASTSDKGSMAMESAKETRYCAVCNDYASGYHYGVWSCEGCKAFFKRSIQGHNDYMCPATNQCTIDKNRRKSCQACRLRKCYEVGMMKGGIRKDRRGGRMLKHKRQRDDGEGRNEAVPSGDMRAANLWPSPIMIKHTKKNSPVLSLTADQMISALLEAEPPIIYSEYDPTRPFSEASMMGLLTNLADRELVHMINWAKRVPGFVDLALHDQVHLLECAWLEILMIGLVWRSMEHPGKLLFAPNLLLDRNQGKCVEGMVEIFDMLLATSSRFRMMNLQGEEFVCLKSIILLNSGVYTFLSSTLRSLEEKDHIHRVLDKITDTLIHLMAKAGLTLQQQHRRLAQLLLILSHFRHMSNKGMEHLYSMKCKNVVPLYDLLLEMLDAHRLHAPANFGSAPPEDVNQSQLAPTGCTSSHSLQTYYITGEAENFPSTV
How it was run: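 Cell-free radioligand binding with bovine uterine membrane extracts, read 18 hours after dosing by scintillation counting. Loss of signal versus DMSO baseline indicates displacement. Primary screen run in duplicate at 25 uM, actives followed in concentration series.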

[7] = molecular target: Estrogen receptor (Homo sapiens) (UniProt P03372); experiment: OT_ER_ERaERa_1440: Odyssey Thera (OT) 24-hour HEK293T Protein-Complementation Assay for Estrogen Receptor-alpha/-alpha Homodimer (AID 2283349);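 also: hits raise fluorescence above DMSO for agonists and antagonists alike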
Estrogen receptor (Homo sapiens), sequence (P03372 whole entry, looked up, the tested form may be a part): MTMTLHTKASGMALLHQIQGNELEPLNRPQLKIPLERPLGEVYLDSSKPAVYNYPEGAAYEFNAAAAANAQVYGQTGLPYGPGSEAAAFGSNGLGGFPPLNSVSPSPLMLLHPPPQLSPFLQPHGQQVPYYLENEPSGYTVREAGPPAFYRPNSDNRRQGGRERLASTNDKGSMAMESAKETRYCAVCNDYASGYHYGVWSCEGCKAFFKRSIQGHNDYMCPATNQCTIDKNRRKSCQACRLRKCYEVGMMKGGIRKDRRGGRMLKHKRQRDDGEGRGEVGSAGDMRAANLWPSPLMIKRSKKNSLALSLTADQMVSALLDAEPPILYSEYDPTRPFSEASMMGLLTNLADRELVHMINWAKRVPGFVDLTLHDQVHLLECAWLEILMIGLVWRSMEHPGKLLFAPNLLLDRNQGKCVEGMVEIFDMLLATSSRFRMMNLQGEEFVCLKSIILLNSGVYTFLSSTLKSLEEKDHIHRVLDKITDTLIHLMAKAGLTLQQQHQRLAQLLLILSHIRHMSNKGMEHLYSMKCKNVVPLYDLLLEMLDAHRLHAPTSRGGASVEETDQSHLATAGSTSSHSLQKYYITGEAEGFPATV
How it was run: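 HEK293T, stable ERα LBD (aa 310-547) homodimer PCA; 24 h compound exposure; mean fluorescence intensity (nuclear for agonists, nuclear plus cytoplasmic for antagonists) vs vehicle; positive fitting direction, DMSO baseline.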

[8] = molecular target: Estrogen receptor (Homo sapiens) (UniProt P03372); experiment: OT_ER_ERaERa_0480: Odyssey Thera (OT) 8-hour HEK293T Protein-Complementation Assay for Estrogen Receptor-alpha/-alpha Homodimer (AID 2283351);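 also: rise in fluorescence from reassembled reporter fragments on ERα LBD homodimer in nucleus or whole cell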
How it was run: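 HEK293T cells stably expressing a PCA pair of ER alpha LBD (residues 310-547) were dosed for 8 hours. The gain in fluorescence intensity, nuclear for agonists and whole-cell for antagonists, was measured by laser scanning cytometry against DMSO vehicle.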

[9] = molecular target: Estrogen receptor (Homo sapiens) (UniProt P03372); experiment: NVS_NR_hER: NovaScreen (NVS) Nuclear Receptor Binding Assay for human Estrogen Receptor (ER) (AID 2283348)
How it was run: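 Cell-free MCF7-derived ER preparation, specific radioligand displaced by test compound, read by scintillation counting 18 h post-dosing. Duplicate single-point 25 uM screen, then concentration-response confirmation; DMSO baseline.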

For CCCOCC(=Nc1ccc(Cl)cc1C(F)(F)F)n1ccnc1, the outcome [1] was “inactive”, the AC50 [2] was 5.88 µM (active) and the AC50 [3] was 5.96 µM (active).

In the case of FC(F)C(F)(F)OCC(Cn1cncn1)c1ccc(Cl)cc1Cl (configuration not stated), the AC50 [4] is reported as 10.1 µM (active), the AC50 [1] is reported as 25 µM (active) and the AC50 [3] is reported as 5.47 µM (active).

For CCCSP(=O)(OCC)SCCC, the outcome [1] was “inactive”, the outcome [2] was “inactive” and the outcome [5] was “inactive”.

For CCOP(=S)(OCC)Oc1ccc([N+](=O)[O-])cc1, the AC50 [1] was 2.23 µM (active) and the outcome [2] was “inactive”.

For CCCSP(=O)(OCC)Oc1ccc(Br)cc1Cl (configuration not stated), the AC50 [1] was 20.1 µM (active) and the AC50 [2] was 16 µM (active).

CC(C)[C@H](C(=O)O[C@H](C#N)c1cccc(Oc2ccccc2)c1)c1ccc(Cl)cc1 was tested, and the outcome [1] was “inactive”.

In the case of CC(C1CC1)C(O)(Cn1cncn1)c1ccc(Cl)cc1 (configuration not stated), the outcome [1] is reported as “inactive” and the AC50 [3] is reported as 24.9 µM (active).

For CCc1cccc(C)c1N(C(=O)CCl)C(C)COC (configuration not stated), the outcome [1] was “inactive” and the AC50 [2] was 12.9 µM (active).

In the case of CC(C)N(C(=O)SCC(Cl)=C(Cl)Cl)C(C)C, the AC50 [1] is reported as 36.8 µM (active) and the outcome [2] is reported as “inactive”.

CC[C@H](C)[C@H]1O[C@]2(C=C[C@@H]1C)C[C@@H]1C[C@@H](C/C=C(\C)[C@@H](O[C@H]3C[C@H](OC)[C@@H](O[C@H]4C[C@H](OC)[C@@H](NC)[C@H](C)O4)[C@H](C)O3)[C@@H](C)/C=C/C=C3\CO[C@@H]4[C@H](O)C(C)=C[C@@H](C(=O)O1)[C@]34O)O2 was tested, and the AC50 [4] was 26.4 µM (active), the AC50 [2] was 31 µM (active) and the outcome [6] was “inactive”. The AC50 [3] was 6.02 µM (active), the outcome [7] was “inactive” and the outcome [8] was “inactive”.

For CCOP(=S)(OCC)Oc1cc(C)nc(C(C)C)n1, the outcome [1] was “inactive” and the outcome [2] was “inactive”.

For C#CCC1=C(C)C(OC(=O)C2C(C=C(C)C)C2(C)C)CC1=O (configuration not stated), the outcome [1] was “inactive”, the outcome [2] was “inactive” and the outcome [3] was “inactive”.

CCOP(=S)(OCC)Oc1ccc2c(C)c(Cl)c(=O)oc2c1 was tested, and the AC50 [1] was 1.01 µM (active).

With C#CC(C)(C)NC(=O)c1cc(Cl)cc(Cl)c1 the outcome [1] was “inactive” and the outcome [2] was “inactive”.

With CCOC(=O)CC(SP(=O)(OC)OC)C(=O)OCC (configuration not stated) the outcome [1] was “inactive” and the outcome [2] was “inactive”.

In the case of CCOP(=S)(OCC)SCCSCC, the AC50 [1] is reported as 25 µM (active) and the outcome [2] is reported as “inactive”.

With CNC(=O)ON=C(SC)C(=O)N(C)C the outcome [1] was “inactive”, the outcome [2] was “inactive” and the outcome [6] was “inactive”. For the same molecule, the outcome [9] was “inactive”, the outcome [7] was “inactive” and the outcome [8] was “inactive”.

For CNc1cnn(-c2cccc(C(F)(F)F)c2)c(=O)c1Cl, the outcome [1] was “inactive”, the outcome [2] was “inactive” and the outcome [5] was “inactive”.

For C=C(C)[C@H]1Cc2c(ccc3c2O[C@@H]2COc4cc(OC)c(OC)cc4[C@@H]2C3=O)O1, the outcome [1] was “inactive”, the outcome [2] was “inactive” and the outcome [5] was “inactive”.

For C[Si](Cn1cncn1)(c1ccc(F)cc1)c1ccc(F)cc1, the AC50 [1] was 25 µM (active) and the AC50 [3] was 9.47 µM (active).
